Screening results: PubChem BioAssay, National Center for Advancing Translational Sciences (NCATS)
NPC1 prom act: NPC1 promoter activation; Huh7 NPC1 promoter luciferase reporter, 24 h; Potency, µM (series often up to 9.22 µM), inactives show top-dose activation, most hits filed as activators; 320,000 tested, 2.4% active; AID 485313; further: % of control where 0% means no effect; nearly all actives have a fitted effect of over 60% in size
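Compounds in DMSO were transferred onto Huh7 NPC1-luciferase reporter cells pre-incubated 2 h; after 24 h at 37 °C, Amplite reagent was dispensed and luminescence recorded 10 min later.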
ELG1 genotox: genotoxicity induction in ELG1-luciferase HEK293T cells. HEK293T ELG1-luciferase reporter, luminescence, 16 h. Potency, µM (titrated, usually from 46 µM), for the others: top-dose activity change, positive = activation, hits mostly activators. 330,000 tested, 1.3% active. AID 504466; further: % of control where 0% means no effect; nearly all actives have a fitted effect of over 60% in size
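Genotoxic stress is detected as increased luminescence from luciferase-tagged ELG1 in HEK293T cells, measured with ONE-Glo after a 16 hr treatment at 37 °C.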
FLuc counter: counter-screen for miR-21 project: firefly luciferase inhibitors or activators. P08659. purified FLuc, Km substrates, luminescence inhibition. Potency, µM (titrated, usually from 57.5 µM), without a hit: at the top dose activity change, negative = inhibition, hits mostly inhibitors. 360,000 tested, 6.9% active. AID 588342;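 further: plate controls were vehicle for no effect and reference inhibitor for full effect; nearly all actives have a fitted effect of over 55% in size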
Target sequence (P08659 whole entry, looked up): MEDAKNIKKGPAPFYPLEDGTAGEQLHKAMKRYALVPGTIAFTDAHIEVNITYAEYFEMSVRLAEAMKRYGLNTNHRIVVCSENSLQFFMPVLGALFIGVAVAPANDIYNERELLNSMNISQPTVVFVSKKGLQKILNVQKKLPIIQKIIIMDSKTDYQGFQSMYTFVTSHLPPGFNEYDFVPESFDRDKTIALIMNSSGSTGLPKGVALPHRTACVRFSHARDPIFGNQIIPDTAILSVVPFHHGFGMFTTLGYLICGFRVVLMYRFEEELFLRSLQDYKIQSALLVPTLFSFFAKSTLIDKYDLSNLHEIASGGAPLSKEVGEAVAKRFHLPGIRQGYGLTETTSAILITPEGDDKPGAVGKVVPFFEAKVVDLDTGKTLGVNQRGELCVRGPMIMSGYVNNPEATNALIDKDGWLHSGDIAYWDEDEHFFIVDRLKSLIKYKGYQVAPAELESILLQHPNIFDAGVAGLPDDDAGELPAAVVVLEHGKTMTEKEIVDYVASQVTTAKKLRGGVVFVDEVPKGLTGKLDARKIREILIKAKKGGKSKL
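Purified P. pyralis luciferase (10nM final) with 10uM D-luciferin and 10uM ATP (Km levels) in 50mM Tris acetate pH 7.5, 10mM Mg acetate, 0.01% Tween-20, 0.05% BSA; qHTS 6-point titration, ~60 µM downward; luminescence read.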
Rab9 prom act: Rab9 promoter activation | AID 485297 | Huh7 Rab9 promoter-luciferase reporter, luminescence, 24 h | Potency, µM (titrated, usually from 9.22 µM), for the others: at the highest dose activation, negative = inhibition, most hits filed as activators | 320,000 tested, 2.8% active; further: % of control where 0% means no effect; nearly all actives have a fitted effect of over 60% in size
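Measured in stably transfected Huh7 cells bearing a Rab9 promoter–luciferase construct: 24 h compound treatment at 37 °C, followed by luminescence detection.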
SMN2 splice enh: enhancers of SMN2 splice variant expression; HEK293 SMN2-luciferase splicing reporter, luminescence, 30-36 h; Potency, µM (titrated, usually from 46.1 µM), without a hit: at the highest dose activity change, positive = activation, most hits filed as activators; 210,000 tested, 2.8% active; AID 1458; further: % of control where 0% means no effect; nearly all actives have a fitted effect of over 55% in size
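qHTS luciferase splicing reporter: luminescence rises when SMN2 exon 7 is included in transfected HEK293 cells. Compound exposure lasted 30-36 h at 37C, with 4.5 mM final sodium butyrate as control, followed by a ONE-Glo read.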
ELG1 repair inh: ELG1-dependent DNA repair inhibition; Potency, µM (top dose mostly 46.1 µM), inactives show at the highest dose activity change, negative = inhibition, actives largely listed as inhibitors; 330,000 tested, 2.3% active; HEK293T ELG1-luciferase reporter, luminescence, 16 h; DNA damage induced by 5-fluorouridine; further: on the % scale 0 is the no-effect control and ±100 the full control effect; nearly all actives have a fitted effect of over 55% in size
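Quantitative HTS, concentration-response format. 2,000 cells/well co-treated with 5-fluorouridine and compound, 16 hr in 5% CO2 at 37 °C; ONE-Glo luminescence read after 30 min.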
* = called active by the depositor. A selection: hits, their analogues and other compounds. The true share with any hit is near 9.3%. The call rests on the fitted dose curve; in most records, active means well fitted curve in the direction sought with a large enough effect; inconclusive means small, poorly fitted or top-dose-only effect, or another doubt; inactive means no such curve, though single readings can be large; an effect the other way counts as inactive or inconclusive. Potency means the concentration at half of the fitted maximal effect.

Cc1cc(O)ccc1Nc1nc(-c2cccs2)cs1 was read as NPC1 prom act inconclusive, ELG1 genotox 3.3µM*, FLuc counter 0.54µM*, Rab9 prom act inconclusive, SMN2 splice enh inconclusive and ELG1 repair inh inconclusive.
`COc1cc(C(=O)Nc2cc3c(cc2C)n(C)c(=O)c(=O)n3C)cc(OC)c1OC` gave FLuc counter 0% and SMN2 splice enh 9%.
`Cc1cc(O)c(-c2n[nH]c3c2C(c2cccc(O)c2)N(Cc2cccnc2)C3=O)cc1Cl` (stereo unspecified) gave NPC1 prom act -4%, ELG1 genotox 3%, FLuc counter 8%, Rab9 prom act 2%, SMN2 splice enh 20µM* and ELG1 repair inh inconclusive.
Screening Cc1cccc(NC(=O)C2CCN(C(=O)[C@@H]3Cc4ccccc4CN3)CC2)c1 returned NPC1 prom act 12%, ELG1 genotox -1%, FLuc counter -12%, Rab9 prom act 11% and ELG1 repair inh 0%.
For COc1ccc(-c2nc3c(c(=O)[nH]c(=O)n3Cc3ccccc3)n2Cc2ccccc2)cc1 the results were NPC1 prom act 0%, ELG1 genotox -10%, FLuc counter 1%, Rab9 prom act -7%, SMN2 splice enh 14% and ELG1 repair inh 8.2µM*.
Screening c1cncc(CNc2nc(-c3cccnc3)nc3ccccc23)c1 returned NPC1 prom act 0%, ELG1 genotox -10%, FLuc counter 4%, Rab9 prom act 0% and ELG1 repair inh -7%.
`COc1ccc(/C=C2\SC(=O)N(CCNC(=O)C3=COCCO3)C2=O)cc1` gave NPC1 prom act 2%, ELG1 genotox 16µM*, FLuc counter inconclusive, Rab9 prom act 28% and ELG1 repair inh inconclusive.
For COc1ccccc1-c1c(C)nn2c(N3CCOCC3)cc(C)nc12 the results were NPC1 prom act 6%, ELG1 genotox -5%, FLuc counter 1%, Rab9 prom act 0% and ELG1 repair inh 0%.
`CC(c1ccco1)N(C(=O)COc1ccc(Cl)cc1)c1ccccn1` (stereo unspecified) gave NPC1 prom act 12%, ELG1 genotox 8.9µM*, FLuc counter 21µM*, Rab9 prom act 24%, SMN2 splice enh inconclusive and ELG1 repair inh inconclusive.
For C=CC[C@@H](CC(=O)N(CCO)Cc1ccccc1)C(=O)NC[C@H](OC(=O)[C@@H](CC=C)Cc1ccc(F)cc1)c1ccccc1 the results were ELG1 genotox -8% and ELG1 repair inh 5.8µM*.
`CCC(=O)N1CCc2cc(S(=O)(=O)NC(C(=O)NCCc3ccc(OC)c(OC)c3)C(C)C)ccc21` (stereo unspecified) gave FLuc counter -10% and SMN2 splice enh 6%.
`COc1cccc(NC(=O)CN(C)CC(=O)Nc2ccc(C)cc2Cl)c1` gave NPC1 prom act 0%, ELG1 genotox -6%, FLuc counter -4%, Rab9 prom act -9%, SMN2 splice enh -15% and ELG1 repair inh -1%.
COc1ccccc1/C=C/C(=O)c1ccccc1 was read as NPC1 prom act inconclusive, ELG1 genotox inconclusive, FLuc counter 1.9µM*, Rab9 prom act inconclusive and ELG1 repair inh inconclusive.
O=C(Nc1nc(-c2nc3ccccc3s2)cs1)C1COc2ccccc2O1 (stereo unspecified) was read as NPC1 prom act 20%, ELG1 genotox 1%, FLuc counter 19µM*, Rab9 prom act 28%, SMN2 splice enh 25µM* and ELG1 repair inh inconclusive.
`O=C(Cc1ccccc1)Nc1ccc(N2CCCCC2)cc1` gave NPC1 prom act 1.8µM*, ELG1 genotox 3.3µM*, FLuc counter 6µM*, Rab9 prom act inconclusive, SMN2 splice enh 11µM* and ELG1 repair inh inconclusive.
For Cc1ccc(S(=O)(=O)CCC(=O)OCC(=O)Nc2cc(S(=O)(=O)N3CCOCC3)ccc2C)cc1 the results were NPC1 prom act 0%, ELG1 genotox 0%, FLuc counter 2%, Rab9 prom act 3% and ELG1 repair inh -4%.
Screening COc1ccc(C(CC(=O)NCc2ccccc2)N2Cc3ccccc3C2=O)cc1 (stereo unspecified) returned FLuc counter 8%.
